# The list is not random: actives were taken first. Their share in the collection is about 2.3%.
# Chronic BCR inh = qHTS Assay to Find Inhibitors of Chronic Active B-Cell Receptor Signaling | ABC-DLBCL IkBa-CBG/CBR reporter, luminescence ratio, 4 h | Potency, µM (highest dose often 46.1 µM), for the others: top-dose activity change, negative = inhibition, usual class: inhibitors | 0.05% of 340,000 active | AID 493014, 2011; active means well fitted inhibition curve with a large enough effect in the signal ratio, with a control signal flat, not every such curve was filed as active; inconclusive means small, poorly fitted or top-dose-only effect, or effect the other way, or a change in a side signal; the % refers to the signal ratio;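 further: plate controls were basal doxycycline-induced cells for no effect and cells given 10 µM MG132 for full effect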
#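 Doxycycline induced both beetle luciferases in TMD8 lymphoma cells; IKK-driven degradation limits the IkappaBalpha-fused green signal, while red luminescence normalises for cell number and nonspecific effects. Compounds tested up to 46 uM, 4 hrs.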
# TDP43 rescue = qHTS of TDP-43 Inhibitors; TDP-43 expressing yeast growth rescue, BacTiter-Glo, 24 h; Potency, µM (highest dose often 46.1 µM), for the others: at the top dose growth rescue (activation), most hits filed as activators; 1.8% of 410,000 active; further: % of control where 0% means no effect; nearly all actives have a fitted effect of over 50% in size
#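 Readout is BacTiter-Glo luminescence of cell growth, so inhibitors register as activators. TDP-43-expressing yeast at OD600=0.02 in galactose medium, after raffinose pregrowth to mid-log, were incubated with compound for 24 hr at 30 deg C.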
# Abeta rescue = qHTS for compounds that reverse cellular toxicity of Amyloid beta (A-beta) peptide in yeast: Primary Screen | Potency, µM (highest dose often 46.1 µM), hits mostly activators | yeast expressing A-beta42, growth rescue, OD600, 48 h; response scale: 0% DMSO, 100% iron-clioquinol control | 0.063% of 410,000 active | AID 1347071, 2019; further: nearly all actives have a fitted effect of over 55% in size
#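 Growth rescue measured by 600 nm absorbance after 48 h yeast culture at 30 C with compound. Values normalized between DMSO and an equimolar ferric chloride plus clioquinol control.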
# uPA surface inh = qHTS for Inhibitors of Cell Surface uPA Generation. cell surface uPA generation assay, qHTS. AID 540303, 2011. Potency, µM (series often up to 38.3 µM), for inactives: top-dose activity change, negative = inhibition, most hits filed as inhibitors. 0.31% of 330,000 active; active means well fitted inhibition curve with a large enough effect; inconclusive means small, poorly fitted or top-dose-only effect; inactive means no such curve, though single readings can be large or run the other way; tested in mouse RAW 264.7 cells; further: on the % scale 0 is the no-effect control and ±100 the full control effect; nearly all actives have a fitted effect of over 55% in size
# aSyn rescue = qHTS of alpha-syn Inhibitors | Potency, µM (series often up to 46.1 µM), inactives show at the highest dose growth rescue (activation), hits mostly activators | 0.14% of 370,000 active | Yeast expressing alpha-synuclein, growth rescue, BacTiter-Glo, 24 h | AID 652106, 2013; further: % of control where 0% means no effect; nearly all actives have a fitted effect of over 65% in size
#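 Screening used galactose-induced yeast with toxic alpha-synuclein levels, exposed to compound for 24 hr at 30 deg C. Cell growth, read with BacTiter-Glo luminescence, gave the measured signal.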
# FUS suppressor = qHTS for Suppressors of FUS Proteinopathy: Primary screen using FUS-linked yeast assay; S. cerevisiae FUS-expressing, growth rescue, OD600, 24 h; Potency, µM (highest dose often 76.6 µM), actives largely listed as activators; 0.24% of 390,000 active;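 further: plate controls were DMSO vehicle for no effect and reference control for full effect; nearly all actives have a fitted effect of over 55% in size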
#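 Quantitative HTS measuring growth restoration of FUS-toxic yeast. Galactose-induced cells (OD 0.005) were exposed 24hr at 30C to compounds at several concentrations, then absorbance at 600 nm was recorded.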
# The depositor's hits bear a star; i = inactive; ? = inconclusive; . = no result shown; [ ] = another dose, or the depositor's remark. Unless noted, the call rests on the fitted dose curve; in most records, active means well fitted curve in the direction sought with a large enough effect; inconclusive means small, poorly fitted or top-dose-only effect, or another doubt; inactive means no such curve, though single readings can be large; an effect the other way counts as inactive or inconclusive. Potency means the concentration at half of the fitted maximal effect.
SMILES,Chronic BCR inh,TDP43 rescue,Abeta rescue,uPA surface inh,aSyn rescue,FUS suppressor
Cc1cccc(NC(=S)NNC(=O)c2ccco2)c1,?,-12%,i,.,-30%,i
COc1ccc(S(=O)(=O)NCCc2csc(-c3ccc(F)cc3)n2)cc1,.,16µM*,i,.,.,i
C[C@]12CC[C@H](O)C[C@@H]1CC[C@@H]1[C@@H]2CC[C@@]2(C)[C@H]1CCC(=O)[C@]21CCCO1,1%,-22%,i,-11%,-4%,i
O=C1OCCC/C1=C\c1ccc2c(c1)OCO2,-15%,-15%,i,-1%,-2%,i
C[C@H](CO)N1C[C@H](C)[C@H](CN(C)S(=O)(=O)c2ccccc2)Oc2ccc(NC(=O)NC3CCCCC3)cc2CC1=O,-7%,-9%,i,-5%,-6%,22µM*
Cc1ccc(NC(=O)CN(C)C(=O)c2cccc(S(=O)(=O)N3CCc4ccccc4C3)c2)cc1,.,9%,i,.,-3%,i
Cc1cccc(N2CCN(C(=O)CCNS(=O)(=O)c3ccc4c(c3)CCN4C(=O)C3CC3)CC2)c1C,.,15%,i,.,11%,28µM*
Clc1ccccc1C1=Nn2c(nnc2-c2ccncc2)SC1,?,11µM*,i,24%,10%,i
O=C(c1cccc(S(=O)(=O)N2CCOCC2)c1)N(Cc1ccco1)Cc1cccs1,0%,12%,i,?,8%,i
Cc1cc2nc(C3CCCCC3)c(Cc3ccsc3)n2c(C)c1Br,.,20%,i,.,3.5µM*,i
CCOC(=O)C1CCCN(C2CC(=O)N(c3ccc(C(C)C)cc3)C2=O)C1 (stereo unspecified),-24%,35µM*,i,10%,6%,i
COc1ccc(C2Nc3ccccc3C(=O)N2Cc2ccncc2)cc1COc1ccc(NC(C)=O)cc1 (stereo unspecified),.,.,.,.,.,i
COc1ccc(-c2coc3c(C(=O)NC4CCCCC4)cccc23)c(C)c1,.,19%,i,.,2%,i
COc1ccc(-n2nnc(-c3nc(-c4cccs4)no3)c2N)cc1,.,0%,i,.,.,i
O=C(c1cc(-c2ccccc2)nc2ccccc12)N1CCc2ccccc2C1,?,25µM*,i,1%,-16%,.
COc1cccc(NC(=O)c2cc(-c3ccco3)nc3ccccc23)c1,.,-14%,i,-1%,-8%,i
COc1ccc(S(=O)(=O)Cc2ccc(C(=O)N3CCN(c4cccc(C)c4C)CC3)o2)cc1,-23%,25µM*,i,?,1%,i
COc1ccc(OC)c(NC(=O)CC2SC(=Nc3ccccc3)N(CCc3ccccn3)C2=O)c1 (stereo unspecified),-10%,2%,i,0%,8%,35µM*
C=CC[C@]12C=C(OC)C(=O)C(OC)=C1O[C@@H](c1ccc3c(c1)OCO3)[C@H]2C,.,5%,i,-15%,0%,i
Cc1cnc(C(=O)N2CCN(S(=O)(=O)c3ccc4ccccc4c3)CC2)cn1,-17%,1%,i,2%,5%,i
CCc1ccc(C(=O)COc2ccc(NC(C)=O)cc2)cc1,?,?,i,4%,5%,i
CC(O)(c1cccc(F)c1)c1nc(-c2ccccc2)cs1 (stereo unspecified),.,36%,i,.,8%,i
O=C1CC(c2ccco2)CC2=C1C(c1ccc(O)cc1)n1nc(C(F)(F)F)nc1N2 (stereo unspecified),.,.,.,.,-1%,.
CC(O)(c1cccc(F)c1)c1nc(-c2cccc(C#N)c2)cs1 (stereo unspecified),.,35µM*,i,.,10%,i
O=C(CSCc1cnn(-c2ccccc2)c1-n1cccc1)NCc1cccnc1,?,.,i,7%,-3%,i
SMILES,Chronic BCR inh,TDP43 rescue,Abeta rescue,uPA surface inh,aSyn rescue,FUS suppressor
COc1ccccc1CN(Cc1cc2cc(C)ccc2[nH]c1=O)Cc1nnnn1Cc1ccco1,?,-2%,i,1%,14%,16µM*
COc1ccc(F)c(CN(C)CC2CCCN(CCc3ccc(F)cc3)C2)c1 (stereo unspecified),8%,-21%[1.82 µM],i,-6%,1%,i
Cc1ccc(C)c(NC(=O)c2nc(-c3ccccc3)n(-c3ccccc3)n2)c1,-19%,18µM*,i,-5%,-17%,?
Cc1cc(SCC(=O)N2CCN(C(=O)c3ccco3)CC2)c(C)cc1Br,?,25µM*,i,17%,-6%[1.84 µM],i
O=C(Cc1ccccc1)Nc1cccc(-c2nnc(-c3ccco3)o2)c1,5%,20%,i,2%,-3%,i
CC(=O)Nc1ccc(NC(=O)CC(NC(=O)c2ccccc2)c2ccccc2)cc1 (stereo unspecified),-1%,3%,i,2%,-8%,i
O=C(Cn1nc(-c2ccc(Cl)cc2)ccc1=O)NCCc1ccccc1,0%,5%,i,.,2%,i
O=C(Nc1nc(-c2ccccn2)cs1)c1cc(S(=O)(=O)N2CCOCC2)ccc1F,3%,22%,i,10µM*,?,i
O=C(Nc1ccc2c(c1)OCO2)c1cc(C2CCCN(C(=O)C3CCCCC3)C2)on1 (stereo unspecified),.,35µM*,i,.,3%,i
O=C1C=CC(=O)N1c1ccc(Sc2ccc([N+](=O)[O-])cc2)cc1,3%,.,.,.,.,.
COc1ccc(CNC(=O)C2Cc3c(-c4ccccc4)ccnc3O2)cc1OC (stereo unspecified),.,-15%,i,.,-5%,i
COc1ccc(OC)c(NC(=O)C2C3CCC(C3=C(C)C)C2C(=O)O)c1 (stereo unspecified),-4%,16µM*,i,7%,3%,i
COc1cc(/C=C(\C#N)c2ccccn2)ccc1OCC(=O)Nc1cccc(C(F)(F)F)c1,0%,-2%,i,-1%,-4%,.
O=C(Oc1cccc2cccnc12)c1ccc2c(c1)OCCO2,?,?,i,1%,18%,i
CCOc1ccc(Nc2nc(N)c(C(=O)c3ccccc3Cl)s2)cc1,.,35µM*,i,.,.,i
Cc1ccc(S(=O)(=O)N2CCN(C(=O)c3cc(=O)[nH]c4ccccc34)CC2)c(C)c1,-7%,-15%,i,0%,-1%,i
CC(C)c1ccc(NC(=O)C2Cc3c(-c4ccc5c(c4)OCO5)ccnc3O2)cc1 (stereo unspecified),.,35µM*,i,.,0%,?
CN(c1ccccc1)S(=O)(=O)c1ccc(NC(=S)NC(=O)c2ccccc2)cc1,?,-3%,i,1%,-5%,?
CCc1ccc2oc(-c3cc(NC(=O)c4cc(OC)c(OC)c(OC)c4)ccc3O)nc2c1,.,?,i,.,.,i

# Screening data as filed in PubChem BioAssay.
